PubChem BioAssay (NCI)
Compounds without any hit were thinned out: in the full panel of roughly 79,000, 15% have a hit. Calls of active or inactive are those of the source. No stated cut-off is given here; in the data, active means growth inhibition above about 70%; inactive means the rest.

Experiments:
[1] = NCI Yeast Anticancer Drug Screen. Data for the rad52 strain (AID 147);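 further: 0% = growth of vehicle-treated control cultures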; details: S. cerevisiae rad52 mutant growth inhibition, stronger effect = higher value
How it was run: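 Measured: yeast growth inhibition. System: strain with a defined DNA damage repair alteration. Reference: vehicle-treated control cultures.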

[2] = NCI Yeast Anticancer Drug Screen. Data for the wt1 strain (AID 149);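 further: 0% = growth of vehicle-treated wt1 cultures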; details: S. cerevisiae wt1 strain (SPY 50644) growth inhibition, stronger effect = higher value
How it was run: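 Each compound is tested on wt1 yeast and the loss of growth versus vehicle gives the inhibition value.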

[3] = NCI Yeast Anticancer Drug Screen. Data for the rad50EPP+ strain (AID 151);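 further: 0% = growth of vehicle-treated control cultures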; details: S. cerevisiae rad50 mutant strain, stronger effect = higher value
How it was run: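 One strain with a rad50 alteration (rad50EPP+) was compound-treated, its growth then compared to that of vehicle controls.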

[4] = NCI Yeast Anticancer Drug Screen. Data for the mgt1 strain (AID 153); details: S. cerevisiae mgt1 mutant growth inhibition, stronger effect = higher value
How it was run: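 After exposure of the mgt1 yeast mutant to compound, growth was measured and reported as inhibition compared with vehicle controls.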

[5] = NCI Yeast Anticancer Drug Screen. Data for the rad50 strain (AID 155);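 further: 0% = growth of vehicle-only cultures of the same strain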; details: S. cerevisiae rad50 strain growth inhibition, stronger effect = higher value
How it was run: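 Vehicle-treated cultures provide the reference for the growth inhibition reported for compound-exposed, repair-deficient yeast.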

[6] = NCI Yeast Anticancer Drug Screen. Data for the mec2-1 strain (AID 157); details: S. cerevisiae mec2-1 strain, stronger effect = higher value
How it was run: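 Test agents were screened against the mec2-1 yeast strain, with defined DNA repair or cell cycle alteration. Growth was scored as inhibition against vehicle-only controls.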

[7] = NCI Yeast Anticancer Drug Screen. Data for the rad14 strain (AID 159);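 further: 0% = growth of vehicle-treated control cultures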; details: S. cerevisiae rad14 strain growth inhibition, stronger effect = higher value
How it was run: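 Inhibition of growth is reported for a repair-deficient yeast mutant following compound treatment, calculated relative to cultures that received vehicle.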

[8] = NCI Yeast Anticancer Drug Screen. Data for the sgs1 mgt1 strain (AID 161);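 further: 0% = growth of cultures given vehicle only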; details: S. cerevisiae sgs1 mgt1 strain, stronger effect = higher value
How it was run: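 Mutant yeast exposed to compound; growth scored against vehicle-only wells.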

[9] = NCI Yeast Anticancer Drug Screen. Data for the CLN2oe strain (AID 163);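 further: 0% = growth of vehicle-only control cultures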; details: S. cerevisiae CLN2oe strain, stronger effect = higher value
How it was run: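 Here, growth inhibition in a cell-cycle-altered yeast strain after compound exposure was quantified against vehicle control growth.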

[10] = NCI Yeast Anticancer Drug Screen. Data for the cln2 rad14 strain (AID 165);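 further: 0% = growth equal to vehicle treated cultures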; details: S. cerevisiae cln2 rad14 strain, stronger effect = higher value
How it was run: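 Growth of compound-exposed yeast (cln2 rad14 genotype) measured and expressed as inhibition relative to vehicle.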

[11] = NCI Yeast Anticancer Drug Screen. Data for the bub3 strain (AID 167); details: S. cerevisiae bub3 mutant strain, stronger effect = higher value
How it was run: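 Mutant yeast screening strain plus compound; vehicle-treated cultures serve as the 0% inhibition reference.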

[12] = NCI Yeast Anticancer Drug Screen. Data for the wt2 strain (AID 169); details: S. cerevisiae wt2 strain growth inhibition, stronger effect = higher value
How it was run: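 Genetically defined yeast strains from a DNA-repair/cell-cycle panel were used. Compound-exposed yeast growth was measured, and the inhibition was calculated relative to vehicle treatment.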

[13] = NCI Yeast Anticancer Drug Screen. Data for the mlh1 strain (AID 171);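 further: 0% = growth of vehicle-treated control cultures of the same strain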; details: S. cerevisiae mlh1 strain growth inhibition, stronger effect = higher value
How it was run: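 Here the genetically defined yeast mutant is grown with each compound, and the extent to which its growth falls below that of vehicle-exposed cells is reported.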

[14] = NCI Yeast Anticancer Drug Screen. Data for the sgs1 strain (AID 173);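 further: 0% = growth of vehicle-only control cultures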; details: S. cerevisiae sgs1 mutant, stronger effect = higher value
How it was run: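 Relative growth inhibition, referenced to vehicle, was determined in a yeast strain with a defined alteration affecting DNA damage repair or cell cycle control after compound exposure.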

[15] = NCI Yeast Anticancer Drug Screen. Data for the rad18 strain (AID 177); details: S. cerevisiae rad18 mutant growth inhibition, stronger effect = higher value
How it was run: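 Screen uses a yeast strain with a defined lesion in DNA damage repair; compound effect is read as loss of growth compared to untreated vehicle cultures.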

[16] = at 5.0 µM (retest, dose inferred, filed as 0.5)
[17] = at 50.0 µM (retest, dose inferred, filed as 5.0)

Measured: growth inhibition

C=C1CC(Cn2cc(Br)c(=O)[nH]c2=O)(c2ccc(-c3ccccc3)cc2)OC1=O (stereo not given)
inactive: [1]; at 1.2 µM 2% | [1]; at 3.7 µM 13% | [1]; at 11.0 µM 21% | [1]; at 33.0 µM 41% | [2]; at 1.2 µM 1% | [2]; at 3.7 µM 6% | [2]; at 11.0 µM 15% | [2]; at 33.0 µM 26% | [3]; at 1.2 µM -4% | [3]; at 3.7 µM -5% | [3]; at 11.0 µM 3% | [3]; at 33.0 µM 9% | [3]; at 100.0 µM 16% | [4]; at 1.2 µM 0% | [4]; at 3.7 µM 9% | [4]; at 11.0 µM 29% | [4]; at 33.0 µM 55% | [5]; at 1.2 µM 3% | [5]; at 3.7 µM 7% | [5]; [16] 8% | [5]; at 11.0 µM 17% | [5]; at 33.0 µM 36% | [6]; at 1.2 µM 5% | [6]; at 3.7 µM 15% | [6]; [16] 21% | [6]; at 11.0 µM 40% | [6]; at 33.0 µM 57% | [7]; at 1.2 µM 5% | [7]; at 3.7 µM 15% | [7]; at 11.0 µM 27% | [7]; at 33.0 µM 41% | [8]; [16] 30% | [9]; at 1.2 µM -2% | [9]; at 3.7 µM -5% | [9]; at 11.0 µM 10% | [9]; at 33.0 µM 21% | [10]; [16] 23% | [11]; at 1.2 µM -1% | [11]; at 3.7 µM 1% | [11]; [16] 10% | [11]; at 11.0 µM 25% | [11]; at 33.0 µM 53% | [12]; at 1.2 µM 2% | [12]; at 3.7 µM 10% | [12]; at 11.0 µM 16% | [12]; at 33.0 µM 29% | [13]; at 1.2 µM 2% | [13]; at 3.7 µM 10% | [13]; at 11.0 µM 28% | [13]; at 33.0 µM 41% | [14]; at 1.2 µM 8% | [14]; at 3.7 µM 26% | [14]; at 11.0 µM 37% | [14]; at 33.0 µM 57% | [15]; at 1.2 µM 4% | [15]; at 3.7 µM 10% | [15]; at 11.0 µM 10% | [15]; at 33.0 µM 43%
active: [1]; at 100.0 µM 93% | [2]; at 100.0 µM 83% | [4]; at 100.0 µM 94% | [5]; [17] 98% | [5]; at 50.0 µM 98.3% | [5]; at 100.0 µM 92% | [6]; [17] 98% | [6]; at 50.0 µM 98.4% | [6]; at 100.0 µM 93% | [7]; at 100.0 µM 96% | [8]; [17] 87% | [8]; at 50.0 µM 97.3% | [9]; at 100.0 µM 96% | [10]; [17] 99% | [10]; at 50.0 µM 97.8% | [11]; [17] 99% | [11]; at 50.0 µM 98.2% | [11]; at 100.0 µM 92% | [12]; at 100.0 µM 92% | [13]; at 100.0 µM 94% | [14]; at 100.0 µM 93% | [15]; at 100.0 µM 95%
